{
  "source": "PubChem BioAssay (NCI)",
  "note": "Compounds without any hit were thinned out: in the full panel of roughly 83,000, 20% have a hit.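 Results are percent growth after 48 hours of single-concentration exposure. 100 means growth as in untreated cells, lower positive values show inhibition; negative values down to -100 show cell death.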 Calls of active or inactive are those of the source.",
  "data": [
    {"test_system": "BT-549 breast", "experiment": "NCI-60 one-dose screen, 48 h (100 = growth as untreated, 0 = no growth, -100 = all killed)", "details": "10 µM unless noted", "description": "Growth inhibition of the BT-549 human tumor cell line is measured as a screen for anti-cancer activity. Cells are grown in 96 well plates and exposed to the test compound for 48 hours. Compounds are tested at a single concentration, which is 10^-5 M for most compounds. The reported endpoint is percent growth (GI% or GIPRCNT), where numbers from 0 - 100% represent growth inhibition, and numbers from -100% - 0 represent cell death. For example, a value of 40 represents 60% growth inhibition. A value of 0 means no net growth occurred over the course of the experiment. A value of -40 indicates 40% of cells at the beginning of the experiment died by the end of the experiment. A value of -100 means all cells are dead at the end of the experiment.\nNCI-60 Human Tumor Cell Lines Screen was performed using the standard one-dose NCI protocol, which is described in more detail at https://dtp.cancer.gov/discovery_development/nci-60/default.htm.\nCompounds with GIPRCNT values below 10 were considered active. Activity score was based on GIPRCNT using the following formula: […]\nScore is 0 for GIPRCNT values of 100 or above, 50 for GIPRCNT values of 0, and 100 for GIPRCNT values of -100.", "values": [
      {"smiles": "Cc1[nH]n(-c2ccccc2)c(=O)c1C=NC(=S)C(N)=S", "growth": "108% (inactive)"},
      {"smiles": "COc1ccc(/C=C\\C(=O)/C=C/c2ccc(OC)cc2)cc1", "growth": "48.5% (inactive)"},
      {"smiles": "CCOC(C=O)OCC", "growth": "103% (inactive)"},
      {"smiles": "O=C(O)CSCC(=O)Nc1cc(C(F)(F)F)ccc1Cl", "growth": "114% (inactive)"},
      {"smiles": "O=[N+]([O-])c1c(O)c(CNCCCO)cc(CNCCCO)c1O", "growth": "119% (inactive)"},
      {"smiles": "O=c1[nH]c(=O)c2cc(Cl)cc(Cl)c2[nH]1", "growth": "91.4% (inactive)"},
      {"smiles": "CC(c1ccccc1)N(C)C", "note": "(stereo not given)", "growth": "101% (inactive)"},
      {"smiles": "Cc1cc(Cl)cc(Cc2cc(Cl)cc(C)c2O)c1O", "growth": "1.21% (active)"},
      {"smiles": "CCOC(=O)c1cc(C)[nH]c(=O)c1C#N", "growth": "92.9% (inactive)"},
      {"smiles": "O=C(CCl)Nc1ccccc1SCc1cc(Cl)cc2c1OCOC2", "growth": "71.9% (inactive)"},
      {"smiles": "CC(C)Sc1ncnc2nc[nH]c12", "growth": "121% (inactive)"},
      {"smiles": "OCc1cccnc1", "growth": "106% (inactive)"},
      {"smiles": "CC(C)c1ccccc1NC(=O)N1CCC(C(C)C)CC1", "growth": "103% (inactive)"},
      {"smiles": "O=S(=O)(O)c1ccc(O)c(C2CCCCC2)c1", "growth": "98.2% (inactive)"},
      {"smiles": "Cc1cc(C)cc(OCC(=O)O)c1", "growth": "97.9% (inactive)"},
      {"smiles": "O=c1n(CC2CO2)c(=O)n(CC2CO2)n1CC1CO1", "note": "(stereo not given)", "growth": "54.4% (inactive)"},
      {"smiles": "COC1OC(CO)C(OC)C(O)C1O", "note": "(stereo not given)", "growth": "104% (inactive)"},
      {"smiles": "CC(C)(C)CC1(C)NC(=O)NC1=O", "note": "(stereo not given)", "growth": "119% (inactive)"},
      {"smiles": "OC1Cc2ccccc2C1", "growth": "97.4% (inactive)"},
      {"smiles": "CCC12OC(COc3ccccc3)CN1CCN2c1ccccc1", "note": "(stereo not given)", "growth": "105% [100 µM] (inactive)"},
      {"smiles": "O=Cc1ccc(F)cc1", "growth": "100% (inactive)"},
      {"smiles": "CC(=O)c1cccs1", "growth": "97% (inactive)"},
      {"smiles": "CCCCNC(=O)c1ccc(OCC)cc1", "growth": "99.9% (inactive)"},
      {"smiles": "c1ccc(-c2ccc3ccccc3c2)cc1", "growth": "98.8% (inactive)"},
      {"smiles": "CCOC(=O)c1ccc(NC(C)=O)o1", "growth": "104% (inactive)"},
      {"smiles": "C/C(O)=C(/C=N\\C(=S)Nc1ccc(S(=O)(=O)Nc2nccs2)cc1)C(=O)Nc1ccccc1C", "growth": "99.2% (inactive)"},
      {"smiles": "COc1ccc(-c2csc(NC(=O)Nc3nc(-c4ccc(OC)cc4)cs3)n2)cc1", "growth": "79.9% (inactive)"},
      {"smiles": "Nc1ncc([N+](=O)[O-])cn1", "growth": "111% (inactive)"},
      {"smiles": "Clc1cccc(Cl)c1C1CSc2ccccc2N=C1c1ccccc1", "note": "(stereo not given)", "growth": "42% (inactive)"},
      {"smiles": "COC1OC(C(O)C(O)CO)C(O)C(O)C1O", "note": "(stereo not given)", "growth": "91% (inactive)"},
      {"smiles": "CCOC(OCC)C(=O)c1ccccc1", "growth": "101% (inactive)"},
      {"smiles": "COc1ccc(C2CC(c3ccccc3)=Nc3ccccc3S2)cc1", "note": "(stereo not given)", "growth": "91.6% (inactive)"},
      {"smiles": "NCC(O)C(O)C(O)C(O)CO", "note": "(stereo not given)", "growth": "91.3% (inactive)"},
      {"smiles": "C=C(OC(C)=O)c1ccccc1", "growth": "107% (inactive)"},
      {"smiles": "O=C(O)c1cccc(-n2ncc(Cl)c(Cl)c2=O)c1", "growth": "105% (inactive)"},
      {"smiles": "CC(C)(C)NCCC(O)c1cc(C(F)(F)F)nc2c(C(F)(F)F)cccc12", "note": "(stereo not given)", "growth": "86.5% (inactive)"},
      {"smiles": "CN(C)Cc1ccccn1", "growth": "101% (inactive)"},
      {"smiles": "NNc1ncnc2nc[nH]c12", "growth": "85% (inactive)"},
      {"smiles": "COc1ccc2c(c1)Nc1ccccc1S2", "growth": "89.1% (inactive)"},
      {"smiles": "CCOC(=O)C(CCC#N)(CCC#N)C(=O)OCC", "growth": "98% (inactive)"}
    ]}
  ]
}
